Measurements as given in PubChem BioAssay (EPA / NIEHS).
Values joined by “and” are separate entries in the source; they are usually repeats but may differ in a detail not shown here. Equal entries are not always repeated. More than one record can exist for a structure, and the calls need not agree. Active and inactive are the calls of the source. How the source made its calls: active means hit-call score of the fitted dose curve at least 0.9, where 1 is the maximum; inactive means score below 0.9.

Tests used:
[1] = ATG_M_32_CIS: Attagene CIS-FACTORIAL HepG2 Assay for M32 Transcription Factor (Internal Marker) (AID 2282949); settings: HepG2 Attagene cis-factorial M32 reporter, mRNA; actives raise or lower the signal;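 further: background control marker of the multiplexed CIS panel rather than a real target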
In short: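 Using DMSO as baseline, bidirectional curve fits were applied to reporter mRNA signals. These came from transiently transfected HepG2 cells exposed for 24 h, with RNA analysed by RT-PCR, FAM primer extension, HpaI digestion and CE.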

[2] = ATG_M_06_CIS: Attagene CIS-FACTORIAL HepG2 Assay for M06 Transcription Factor (Internal Marker) (AID 2282950); settings: HepG2 Attagene CIS-FACTORIAL M06 internal marker reporter; actives raise or lower the signal
In short: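 Cells (HepG2, transiently carrying cis-driven reporter units) receive chemical for 24 h before RNA isolation. Reporter cDNA is PCR-amplified, FAM-labelled by primer extension, HpaI-digested and sized on a capillary analyser.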

[3] = target: Hypoxia-inducible factor 1-alpha (Homo sapiens) (UniProt Q16665); test: ATG_HIF1a_CIS: Attagene CIS-FACTORIAL HepG2 Assay for human Hypoxia Inducible Factor 1 (HIF1A) (AID 2282951); settings: HepG2 Attagene cis-factorial HIF1a reporter transcription; actives raise or lower the signal
Sequence of Hypoxia-inducible factor 1-alpha (Homo sapiens) (Q16665 whole entry, looked up): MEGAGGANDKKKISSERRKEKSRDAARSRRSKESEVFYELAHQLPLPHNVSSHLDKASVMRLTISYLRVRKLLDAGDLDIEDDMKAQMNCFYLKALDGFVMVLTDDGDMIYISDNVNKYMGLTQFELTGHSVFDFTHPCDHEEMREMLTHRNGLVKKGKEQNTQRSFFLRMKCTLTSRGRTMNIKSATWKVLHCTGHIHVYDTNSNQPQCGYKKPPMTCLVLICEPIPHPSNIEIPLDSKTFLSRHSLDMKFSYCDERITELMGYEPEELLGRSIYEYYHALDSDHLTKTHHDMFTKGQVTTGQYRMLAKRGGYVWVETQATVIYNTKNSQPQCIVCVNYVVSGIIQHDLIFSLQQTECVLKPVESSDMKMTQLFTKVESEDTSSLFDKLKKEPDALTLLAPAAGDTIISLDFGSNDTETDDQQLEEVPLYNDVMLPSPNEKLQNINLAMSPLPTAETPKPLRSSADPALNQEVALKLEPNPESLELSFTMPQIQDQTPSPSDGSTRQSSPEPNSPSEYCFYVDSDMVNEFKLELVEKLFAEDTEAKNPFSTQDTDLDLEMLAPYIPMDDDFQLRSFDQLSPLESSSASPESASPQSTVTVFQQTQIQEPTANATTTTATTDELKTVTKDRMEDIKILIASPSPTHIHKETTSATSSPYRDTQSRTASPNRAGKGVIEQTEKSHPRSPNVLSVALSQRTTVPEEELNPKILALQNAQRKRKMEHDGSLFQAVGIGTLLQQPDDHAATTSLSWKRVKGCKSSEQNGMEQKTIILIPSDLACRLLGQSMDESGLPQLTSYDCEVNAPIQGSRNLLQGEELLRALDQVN
In short: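 Dosed 24 h, transfected HepG2 cells yielded total RNA whose reporter transcripts were RT-PCR-amplified and sized by capillary electrophoresis using fluorescent labelling; DMSO defined baseline, with gain and loss of signal both fitted.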

[4] = target: Hepatocyte nuclear factor 6 (Homo sapiens) (UniProt Q9UBC0); test: ATG_HNF6_CIS: Attagene CIS-FACTORIAL HepG2 Assay for human Hepatocyte Nuclear Factor 6 (HNF6) (AID 2282952); settings: HepG2 Attagene cis-factorial HNF6 reporter transcription; actives raise or lower the signal
Sequence of Hepatocyte nuclear factor 6 (Homo sapiens) (Q9UBC0 whole entry, looked up, the tested form may be a part): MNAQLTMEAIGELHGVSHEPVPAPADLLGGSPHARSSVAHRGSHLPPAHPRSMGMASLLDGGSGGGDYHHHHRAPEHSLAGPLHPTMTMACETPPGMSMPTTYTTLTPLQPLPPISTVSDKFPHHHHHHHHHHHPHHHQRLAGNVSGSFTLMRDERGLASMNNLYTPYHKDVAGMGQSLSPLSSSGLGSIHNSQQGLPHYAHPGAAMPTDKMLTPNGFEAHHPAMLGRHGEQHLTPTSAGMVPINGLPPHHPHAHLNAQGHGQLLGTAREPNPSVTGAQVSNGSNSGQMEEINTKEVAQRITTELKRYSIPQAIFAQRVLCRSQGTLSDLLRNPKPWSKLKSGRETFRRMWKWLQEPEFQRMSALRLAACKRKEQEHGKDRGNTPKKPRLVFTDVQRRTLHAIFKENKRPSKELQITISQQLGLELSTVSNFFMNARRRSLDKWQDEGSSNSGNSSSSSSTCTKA
In short: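 Twenty-four-hour chemical treatment of reporter-transfected HepG2 cells precedes RNA isolation, DNase-treated reverse transcription and PCR of reporter sequences. Labelled fragments are sized by capillary electrophoresis and fitted bidirectionally versus DMSO.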

[5] = ATG_MRE_CIS: Attagene CIS-FACTORIAL HepG2 Assay for human Metal Responsive Element (MRE) (AID 2282954); settings: HepG2 MRE cis-reporter transcription, Attagene multiplex; actives raise or lower the signal
In short: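 Multiplexed cis-reporter assay in human HepG2 liver cells, 24 h incubation with test chemical. Reporter transcripts measured by RT-PCR and capillary electrophoresis; values from bidirectional curve fitting versus DMSO.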

[6] = ATG_PBREM_CIS: Attagene CIS-FACTORIAL HepG2 Assay for human Phenobarbital-responsive Enhancer Module (PBREM) (AID 2282955); settings: HepG2 PBREM cis-reporter, Attagene multiplexed transcription; actives raise or lower the signal
In short: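 Transfected liver-derived HepG2 cells exposed 24 h; PBREM reporter transcript quantified via RT-PCR and capillary electrophoresis, with activity in either direction referenced to DMSO.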

[7] = target: Paired box protein Pax-6 (Homo sapiens) (UniProt P26367); test: ATG_Pax6_CIS: Attagene CIS-FACTORIAL HepG2 Assay for human Paired Box 6 (PAX6) (AID 2282956); settings: HepG2 CIS-FACTORIAL PAX6 reporter transcription, RNA readout; actives raise or lower the signal
Sequence of Paired box protein Pax-6 (Homo sapiens) (P26367 whole entry, looked up): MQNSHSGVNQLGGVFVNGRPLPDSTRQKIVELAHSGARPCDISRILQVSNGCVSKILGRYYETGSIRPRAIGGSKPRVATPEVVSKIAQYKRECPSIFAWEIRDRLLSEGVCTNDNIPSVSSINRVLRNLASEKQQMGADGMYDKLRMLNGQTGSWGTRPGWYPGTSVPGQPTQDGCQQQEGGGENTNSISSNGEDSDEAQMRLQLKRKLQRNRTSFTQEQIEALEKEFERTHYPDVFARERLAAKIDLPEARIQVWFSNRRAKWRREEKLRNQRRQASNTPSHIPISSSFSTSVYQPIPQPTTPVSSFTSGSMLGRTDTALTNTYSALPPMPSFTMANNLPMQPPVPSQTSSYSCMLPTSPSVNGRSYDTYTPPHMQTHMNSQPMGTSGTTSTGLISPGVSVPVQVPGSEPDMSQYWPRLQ
In short: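 Fluorescent RT-PCR products separated by capillary electrophoresis report PAX6-linked promoter mRNA in HepG2 cells 24 h post-dose. Curves fitted bidirectionally, DMSO as negative control.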

[8] = ATG_RORE_CIS: Attagene CIS-FACTORIAL HepG2 Assay for human RAR-related Orphan Receptor Element (RORE) (AID 2282959); settings: HepG2 Attagene cis-factorial RORE reporter, mRNA; actives raise or lower the signal
In short: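 Transiently transfected HepG2 reporter cells were treated 24 h. Reporter transcripts were detected by RT-PCR and capillary electrophoresis, with bidirectional fitting against DMSO.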

[9] = ATG_Sox_CIS: Attagene CIS-FACTORIAL HepG2 Assay for human SRY-box transcription factor (SOX) (AID 2282960); settings: HepG2 Attagene cis-factorial SOX reporter, mRNA; actives raise or lower the signal
In short: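 Gain- or loss-of-signal endpoint, fitted bidirectionally with DMSO as negative control. Based on reporter mRNA from transfected HepG2 cells harvested 24 h post-treatment and quantified via RT-PCR and capillary electrophoresis.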

[10] = target: Transcription factor Sp1 (Homo sapiens) (UniProt P08047); test: ATG_Sp1_CIS: Attagene CIS-FACTORIAL HepG2 Assay for human Specificity Protein 1 (Sp1) (AID 2282961); settings: HepG2 Sp1 cis-reporter transcription, actives raise or lower the signal
Sequence of Transcription factor Sp1 (Homo sapiens) (P08047 whole entry, looked up, the tested form may be a part): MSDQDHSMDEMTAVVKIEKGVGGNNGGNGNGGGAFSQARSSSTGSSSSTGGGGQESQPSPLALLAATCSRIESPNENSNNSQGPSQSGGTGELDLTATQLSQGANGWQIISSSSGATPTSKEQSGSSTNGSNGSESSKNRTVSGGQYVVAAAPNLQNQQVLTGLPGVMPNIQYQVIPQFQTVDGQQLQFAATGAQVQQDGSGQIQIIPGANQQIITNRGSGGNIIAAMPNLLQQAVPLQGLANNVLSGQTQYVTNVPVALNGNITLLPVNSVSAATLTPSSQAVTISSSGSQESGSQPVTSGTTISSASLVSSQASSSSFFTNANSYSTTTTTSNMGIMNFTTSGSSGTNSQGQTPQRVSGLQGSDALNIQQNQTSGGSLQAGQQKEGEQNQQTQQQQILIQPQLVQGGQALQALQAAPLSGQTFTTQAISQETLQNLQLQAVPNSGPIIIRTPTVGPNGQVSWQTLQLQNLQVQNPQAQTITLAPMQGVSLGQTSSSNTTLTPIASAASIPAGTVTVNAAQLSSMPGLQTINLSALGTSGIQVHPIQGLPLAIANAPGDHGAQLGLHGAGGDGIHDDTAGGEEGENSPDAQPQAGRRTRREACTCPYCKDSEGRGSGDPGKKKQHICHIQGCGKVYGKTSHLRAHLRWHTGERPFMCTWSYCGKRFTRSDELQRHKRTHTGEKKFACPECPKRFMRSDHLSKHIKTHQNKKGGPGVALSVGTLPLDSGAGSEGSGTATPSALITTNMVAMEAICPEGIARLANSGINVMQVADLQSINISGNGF
In short: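 Endpoint reflects endogenous Sp1 transcriptional activity, not an exogenous fusion protein: HepG2 cells with transfected cis-regulated reporters, 24 h dosing, RT-PCR/capillary electrophoresis mRNA read-out, DMSO-normalised bidirectional fit.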

[11] = ATG_SREBP_CIS: Attagene CIS-FACTORIAL HepG2 Assay for human Sterol Regulatory Element Binding (SREBP) (AID 2282962); settings: HepG2 Attagene cis-factorial SREBP reporter, mRNA; actives raise or lower the signal
In short: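 Endogenous factor activity is measured in HepG2 through multiplexed reporter units under cis-element control. Following a 24 h incubation, reporter transcripts are reverse-transcribed, PCR-amplified and sized by capillary electrophoresis; activity is fitted in both directions relative to DMSO.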

[12] = target: Signal transducer and activator of transcription 3 (Homo sapiens) (UniProt P40763); test: ATG_STAT3_CIS: Attagene CIS-FACTORIAL HepG2 Assay for human Signal Transducer and Activator of Transcription 3 (STAT3) (AID 2282963); settings: HepG2, Attagene cis-factorial STAT3 reporter transcription; actives raise or lower the signal
Sequence of Signal transducer and activator of transcription 3 (Homo sapiens) (P40763 whole entry, looked up): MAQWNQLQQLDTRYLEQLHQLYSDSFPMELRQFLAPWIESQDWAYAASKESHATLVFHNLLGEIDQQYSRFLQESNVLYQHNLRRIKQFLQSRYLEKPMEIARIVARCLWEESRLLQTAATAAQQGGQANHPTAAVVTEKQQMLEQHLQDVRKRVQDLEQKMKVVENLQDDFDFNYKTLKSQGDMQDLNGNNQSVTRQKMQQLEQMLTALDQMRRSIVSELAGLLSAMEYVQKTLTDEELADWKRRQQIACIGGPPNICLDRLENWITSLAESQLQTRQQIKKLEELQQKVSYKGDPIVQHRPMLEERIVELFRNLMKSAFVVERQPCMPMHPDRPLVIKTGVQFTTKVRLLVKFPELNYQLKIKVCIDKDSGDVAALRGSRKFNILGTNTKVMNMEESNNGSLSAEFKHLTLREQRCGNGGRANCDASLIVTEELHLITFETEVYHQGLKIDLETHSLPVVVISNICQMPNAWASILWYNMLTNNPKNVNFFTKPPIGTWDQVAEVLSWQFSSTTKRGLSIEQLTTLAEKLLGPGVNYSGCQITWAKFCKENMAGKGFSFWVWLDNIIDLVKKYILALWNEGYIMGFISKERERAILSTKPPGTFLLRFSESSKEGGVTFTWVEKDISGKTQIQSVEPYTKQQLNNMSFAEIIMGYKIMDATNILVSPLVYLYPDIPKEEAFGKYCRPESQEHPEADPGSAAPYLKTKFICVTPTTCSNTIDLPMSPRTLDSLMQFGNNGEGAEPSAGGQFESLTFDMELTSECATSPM
In short: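 Cis-factorial format: endogenous transcription factors in HepG2 drive transfected reporter units. After 24 h treatment, reporter RNA was reverse-transcribed, amplified, FAM-labelled and HpaI-digested before CE analysis; activity scored in both directions against DMSO.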

[13] = ATG_TA_CIS: Attagene CIS-FACTORIAL HepG2 Assay for human TA Basal Promoter (AID 2282964); settings: HepG2 Attagene CIS-factorial TA basal promoter reporter; actives raise or lower the signal
In short: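 Background internal-marker endpoint from a 52-component HepG2 cis-reporter panel. Cells treated 24 h; reporter transcripts quantified via RT-PCR and CE fluorescence against DMSO baseline.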

[14] = ATG_TCF_b_cat_CIS: Attagene CIS-FACTORIAL HepG2 Assay for human T-Cell-Factor with beta-catenin (TCF/b-cat) (AID 2282965); settings: HepG2 TCF/beta-catenin cis-reporter transcription, actives raise or lower the signal
In short: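 Measured: reporter mRNA in HepG2 transiently transfected with cis-promoter reporter units, 24 h after chemical addition. Fitting was bidirectional, DMSO as negative control.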

[15] = ATG_TAL_CIS: Attagene CIS-FACTORIAL HepG2 Assay for human TAL Basal Promoter (AID 2282966); settings: HepG2 Attagene cis-factorial TAL promoter reporter; actives raise or lower the signal;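 further: background control endpoint measuring basal TAL promoter reporter mRNA not a specific factor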
In short: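 Human hepatoma HepG2 cells, transfected with promoter-regulated reporter units, were treated 24 h. Reporter transcript levels, measured through RT-PCR and capillary electrophoresis, were fitted for gain or loss relative to DMSO.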

[16] = ATG_TGFb_CIS: Attagene CIS-FACTORIAL HepG2 Assay for human Transforming Growth Factor (TGF) (AID 2282967); settings: HepG2 Attagene CIS TGFb reporter, mRNA transcription; actives raise or lower the signal
In short: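 Liver HepG2 line, cis-factorial reporter panel, 24 h dosing. Quantitation: RT-PCR products labeled with 6-FAM, cut with HpaI, resolved by capillary electrophoresis; DMSO-referenced bidirectional analysis.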

[17] = ATG_VDRE_CIS: Attagene CIS-FACTORIAL HepG2 Assay for human Vitamin D Receptor Element (VDRE) (AID 2282968); settings: HepG2 VDRE cis-reporter transcription, actives raise or lower the signal
In short: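 Measures endogenous factor activity through cis-element-driven reporter transcripts in transiently transfected HepG2. Cells are treated 24 h; reporter mRNA is quantified by RT-PCR and capillary electrophoresis; fitting is bidirectional.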

[18] = ATG_PPRE_CIS: Attagene CIS-FACTORIAL HepG2 Assay for human Peroxisome Proliferator-activated Response Element (PPRE) (AID 2282958); settings: HepG2 PPRE cis-element reporter, Attagene transcription factor profiling; actives raise or lower the signal
In short: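 Measured endpoint: PPRE-controlled reporter mRNA, detected by RT-PCR and capillary electrophoresis fluorescence, from transiently transfected HepG2 cells 24 h after dosing. Curves fitted in both directions using DMSO baseline.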

[19] = target: Heat shock factor protein 1 (Homo sapiens) (UniProt Q00613); test: ATG_HSE_CIS: Attagene CIS-FACTORIAL HepG2 Assay for human Heat Shock Transcription Factor 1 (HSE) (AID 2282953); settings: HepG2 HSE cis-reporter, Attagene RNA transcription; actives raise or lower the signal
Sequence of Heat shock factor protein 1 (Homo sapiens) (Q00613 whole entry, looked up): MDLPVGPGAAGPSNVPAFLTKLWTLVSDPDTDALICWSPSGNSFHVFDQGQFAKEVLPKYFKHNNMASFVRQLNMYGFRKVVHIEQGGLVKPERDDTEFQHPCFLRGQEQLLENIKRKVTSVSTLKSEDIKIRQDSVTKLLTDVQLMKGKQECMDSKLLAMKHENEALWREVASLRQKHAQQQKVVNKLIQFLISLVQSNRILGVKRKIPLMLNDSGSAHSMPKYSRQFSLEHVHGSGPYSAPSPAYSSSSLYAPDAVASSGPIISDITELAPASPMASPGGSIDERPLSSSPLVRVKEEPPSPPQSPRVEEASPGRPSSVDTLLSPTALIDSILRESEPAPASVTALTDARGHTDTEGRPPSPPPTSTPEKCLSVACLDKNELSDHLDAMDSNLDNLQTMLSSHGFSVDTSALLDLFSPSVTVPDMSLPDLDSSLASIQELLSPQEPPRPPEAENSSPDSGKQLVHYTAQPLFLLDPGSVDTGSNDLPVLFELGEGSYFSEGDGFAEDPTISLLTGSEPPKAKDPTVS
In short: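 Liver-derived HepG2 cells carry transiently introduced multiple reporter units governed by cis promoters. Reporter RNA measured 24 h post-dose through reverse transcription, PCR amplification, fluorescent labelling and capillary electrophoresis, normalised to DMSO.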

[20] = ATG_PXRE_CIS: Attagene CIS-FACTORIAL HepG2 Assay for human Pregnane X Receptor Element (PXRE) (AID 2282957); settings: HepG2 Attagene CIS-FACTORIAL PXRE reporter, mRNA; actives raise or lower the signal
In short: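 Bidirectional activity, baselined to DMSO, derived from reporter mRNA fluorescence (RT-PCR plus capillary electrophoresis) in HepG2 cells bearing cis-promoter reporter units, 24 h exposure.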

Measured: AC50

O=c1cc(-c2ccccc2)oc2ccc3ccccc3c12
not listed: [18] | [19] | [20]
inactive: all other assays above

CCCCCc1ccc(O)cc1
not listed: [19] | [20]
inactive: all other assays above

CC1=NN(c2ccccc2)C(=O)C1
active: [20] 66.2 µM and 60 µM
not listed: [3] | [6] | [8] | [9] | [16] | [17] | [18]
inactive: all other assays above

Cc1cc(=O)oc2cc(O)ccc12
inactive: [1] | [2] | [4] | [19] | [5] | [6] | [7] | [9] | [10] | [11] | [12] | [13] | [14] | [15] | [16] | [17]
active: [6] 42.3 µM | [20] 8.35 µM and 25.5 µM | [17] 36 µM

COC(O)c1ccccc1 (stereo not drawn)
active: [20] 75.1 µM
not listed: [9] | [11] | [16] | [19]
inactive: all other assays above

CCCCc1oc2ccccc2c1C(=O)c1cc(I)c(OCCN(CC)CC)c(I)c1
inactive: [18] | [8] | [12] | [14] | [16]
active: [1] 127 µM | [2] 89.1 µM | [3] 7.78 µM | [5] 18.3 µM | [7] 20.2 µM | [9] 128 µM | [10] 130 µM | [11] 19.7 µM | [13] 19.8 µM | [15] 26.1 µM | [17] 9.14 µM

FC(F)(F)C1(F)C(F)(F)C(F)(F)C(F)(F)C(F)(C(F)(F)F)C1(F)F (stereo not drawn)
not listed: [8] | [15] | [16] | [19] | [20]
inactive: all other assays above

CC(C)(O)C(=O)c1ccccc1
active: [20] 36.2 µM
not listed: [8] | [19]
inactive: all other assays above

CC(C)c1c(C(=O)Nc2ccccc2)c(-c2ccccc2)c(-c2ccc(F)cc2)n1CC[C@@H](O)C[C@@H](O)CC(=O)O
active: [3] 57.9 µM and 22.5 µM | [5] 61.4 µM and 34.3 µM | [6] 25.3 µM | [7] 94.5 µM | [20] 5.31 µM and 12.2 µM | [13] 66.4 µM and 45 µM | [14] 144 µM | [15] 41.9 µM and 20.2 µM | [17] 14.2 µM and 7.84 µM
inactive: [1] | [2] | [19] | [6] | [7] | [18] | [8] | [9] | [10] | [12] | [14]

CC(C)(C)C1CCCCC1O (stereo not drawn)
not listed: [11] | [16] | [19]
inactive: all other assays above

O=C1Cc2ccccc2N1c1c(Cl)cccc1Cl
active: [3] 75.3 µM | [5] 91.5 µM | [6] 1.23 µM | [20] 0.484 µM | [17] 1.4 µM
not listed: [9] | [19]
inactive: all other assays above

Cc1ccc(S(=O)(=O)O)cc1
not listed: [6] | [8] | [18] | [19] | [20]
inactive: all other assays above

CC(C)[C@@H]1CC[C@@H](C)C[C@H]1O
not listed: [8] | [19]
inactive: all other assays above

CS(=O)(=O)c1ccc([C@@H](CC2CCCC2)C(=O)Nc2cnccn2)cc1Cl
inactive: [1] | [2] | [6] | [12] | [16]
active: [3] 64.4 µM | [19] 150 µM | [5] 113 µM | [7] 73.9 µM | [8] 60.2 µM | [9] 170 µM | [10] 160 µM | [11] 136 µM | [13] 100 µM | [14] 50.6 µM

O=C(O)CCC(F)(F)C(F)(F)C(F)(F)C(F)(F)C(F)(F)F
not listed: [7] | [19]
inactive: all other assays above
